# Inconclusive results are not listed. For some of these results: Measured potencies and affinities stand elsewhere. Activity calls are given as the source filed them. Unless noted, how the calls were made is not given here.
# Tests used:
# [1] = blockers of polyQ-driven CASP3 activation – cell-based (AID 1583); details: polyglutamine-induced caspase-3 activation, cell assay; stronger effect = higher value;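 tested at 10 µM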
# [2] = yeast 75Q aggregation reduction – 75Q-TubU reporter (AID 1593); details: Yeast 75Q polyglutamine aggregation reporter
# [3] = restoration of touch response, mutant HTT neurons – whole organism, C. elegans mechanosensory neurons, N-terminal huntingtin (AID 1599); details: C. elegans polyQ-huntingtin mechanosensory neurons, stronger effect = higher value
# [4] = blockers of cytochrome c efflux from mitochondria – biochemical, purified mitochondria (AID 1603); details: stronger effect = lower value;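 further: mouse liver mitochondria challenged with calcium chloride; signal normalized to the plate average as 100%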
# [5] = polyglutamine aggregate formation blockers (AID 1604); details: polyglutamine-induced protein aggregation inhibition assay; stronger effect = higher value; tested at 2.5 µM
# [6] = glutamate transport activators, MN-1 cells, MN-1 cell line (AID 1612); details: MN-1 motor neuron cells, stronger effect = higher value;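 further: tested at 1 µM final; 0% = mean of DMSO vehicle wells on each plate; positive means more glutamate uptake than control and negative means less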
# [7] = 75Q-TubH aggregate inhibition, S. cerevisiae, yeast (AID 1616); details: S. cerevisiae 75Q-TubH polyglutamine aggregation suppression; stronger effect = higher value
# [8] = compounds altering viability of human ES cells (AID 493140); details: human embryonic stem cell survival screen; stronger effect = higher value;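 further: cells exposed to compounds for four days before counting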
# [9] = molecular target: ATP-dependent translocase ABCB1 (Homo sapiens) (UniProt P08183); assay: P-glycoprotein substrate transport blockade – cell-based (AID 377; in the data active means fluorescence slope change above about 50%); details: MDR1-expressing cells, fluorescent substrate accumulation slope; stronger effect = higher value; concentration not given here
# ATP-dependent translocase ABCB1 (Homo sapiens), sequence (P08183 whole entry, looked up): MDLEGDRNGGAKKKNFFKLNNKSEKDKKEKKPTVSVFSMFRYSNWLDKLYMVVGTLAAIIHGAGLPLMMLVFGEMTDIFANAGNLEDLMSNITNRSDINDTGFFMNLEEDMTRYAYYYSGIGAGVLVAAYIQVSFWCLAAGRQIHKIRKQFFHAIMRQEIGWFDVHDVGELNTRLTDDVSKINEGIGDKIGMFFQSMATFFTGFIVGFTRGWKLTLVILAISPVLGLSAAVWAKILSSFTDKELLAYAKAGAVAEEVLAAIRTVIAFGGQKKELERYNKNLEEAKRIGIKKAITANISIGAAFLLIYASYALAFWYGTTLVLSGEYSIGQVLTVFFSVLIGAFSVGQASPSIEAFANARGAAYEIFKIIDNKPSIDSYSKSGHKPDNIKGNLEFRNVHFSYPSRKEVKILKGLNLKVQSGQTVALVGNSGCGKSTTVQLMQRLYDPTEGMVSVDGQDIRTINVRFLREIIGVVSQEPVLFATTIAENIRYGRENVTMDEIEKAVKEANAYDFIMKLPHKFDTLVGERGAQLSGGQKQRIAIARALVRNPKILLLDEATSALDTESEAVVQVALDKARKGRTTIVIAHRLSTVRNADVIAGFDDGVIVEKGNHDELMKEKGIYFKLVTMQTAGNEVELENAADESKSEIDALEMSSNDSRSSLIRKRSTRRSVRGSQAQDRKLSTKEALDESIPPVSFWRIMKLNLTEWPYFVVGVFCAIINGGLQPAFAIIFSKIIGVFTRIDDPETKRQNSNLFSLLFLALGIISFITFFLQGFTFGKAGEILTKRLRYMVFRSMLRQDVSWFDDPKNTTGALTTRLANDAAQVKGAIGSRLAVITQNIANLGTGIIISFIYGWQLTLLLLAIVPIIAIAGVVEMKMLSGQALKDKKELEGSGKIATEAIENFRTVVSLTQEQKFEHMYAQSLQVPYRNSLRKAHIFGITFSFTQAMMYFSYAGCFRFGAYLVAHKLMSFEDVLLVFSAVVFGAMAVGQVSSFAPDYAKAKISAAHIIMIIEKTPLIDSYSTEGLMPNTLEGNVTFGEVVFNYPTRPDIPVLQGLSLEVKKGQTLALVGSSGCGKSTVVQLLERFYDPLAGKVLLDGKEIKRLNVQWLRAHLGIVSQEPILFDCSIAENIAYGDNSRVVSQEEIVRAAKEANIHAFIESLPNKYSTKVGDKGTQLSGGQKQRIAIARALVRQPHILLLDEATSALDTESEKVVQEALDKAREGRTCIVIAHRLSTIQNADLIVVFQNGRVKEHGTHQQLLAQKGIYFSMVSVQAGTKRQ
# [10] = GFP-Q80 aggregate reduction, neuronal-like cells, cell-based, NGF-treated PC12, GFPQ80 (AID 1614); details: PC12 NGF-treated GFP-polyQ80 inclusion reduction;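 further: lower means fewer inclusions and 0 means no inclusions at all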
# [11] = compounds altering circadian rhythm period length – cell-based, LOPAC library, luminescence reporter (AID 2774); details: circadian reporter cells, at 7 µM, actives lie on both sides;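 further: values are relative to mean of DMSO wells on each plate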
# [12] = antimalarial activity against Dd2 strain (AID 2302;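 active means growth inhibition above 50% at the single 2 µM test dose, taken to imply half-maximal potency below 2 µM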;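 further: 0% = DMSO untreated growth and 100% = chloroquine plus artemisinin killed control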); details: P. falciparum Dd2 in RBCs, LDH growth readout, 72 h; at 2 µM; stronger effect = higher value
# [13] = human hepatoma cell viability loss – ATP luminescence, cytotoxicity control for P. falciparum antimalarial project, primary screen (AID 2303;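 active means inhibition above 50%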;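 further: 0% = DMSO wells and 100% = digitonin-killed cells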); details: HepG2 viability, 24-48 h, at 10 µM, stronger effect = higher value
# [14] = molecular target: L-lactate dehydrogenase (Plasmodium falciparum (isolate CDC / Honduras)) (UniProt Q27743); assay: PfLDH activity inhibition – cell lysate, 3D7 strain, counter-screen for P. falciparum growth inhibition project (AID 2304);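 further: 0% = vehicle and 100% = reference inhibitor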; details: P. falciparum 3D7 crude extract, LDH APAD/NBT absorbance; at 2 µM; stronger effect = higher value
# L-lactate dehydrogenase (Plasmodium falciparum (isolate CDC / Honduras)), sequence (Q27743 whole entry, looked up): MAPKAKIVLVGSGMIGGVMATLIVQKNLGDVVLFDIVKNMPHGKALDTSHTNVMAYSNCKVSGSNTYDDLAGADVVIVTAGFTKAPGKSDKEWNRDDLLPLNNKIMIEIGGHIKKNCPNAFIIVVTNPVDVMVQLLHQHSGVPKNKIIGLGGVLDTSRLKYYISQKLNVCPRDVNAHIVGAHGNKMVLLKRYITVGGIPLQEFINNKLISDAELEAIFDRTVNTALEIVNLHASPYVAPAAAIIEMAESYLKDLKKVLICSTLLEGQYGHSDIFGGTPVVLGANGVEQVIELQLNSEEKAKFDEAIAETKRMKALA
# [15] = inhibition of 3D7 malaria parasite growth – strain 3D7 (AID 2306);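 further: 0% = DMSO wells and 100% = chloroquine plus artemisinin control wells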; details: P. falciparum 3D7 erythrocytic growth, LDH absorbance, 72 h; at 2 µM; stronger effect = higher value
compound,measurement,setting,value
CC/C(=C(/CC)c1ccc(O)cc1)c1ccc(O)cc1,inhibition,[1],48.1%
same,score,[2],0.36
same,rescue above control,[3],-4.53
same,cytochrome c release ratio,[4],0.65
same,inhibition of aggregation,[5],38.5%
same,glutamate uptake change,[6],-14.4%
same,aggregation suppression score,[7],0.447
same,survival,[8],3.75 (inactive)
Cc1cc2cc3c(C)cc(=O)oc3c(C)c2o1,fluorescence slope change,[9],18.1% (inactive)
same,inhibition,[1],-5.8%
same,score,[2],0.49
same,cytochrome c release ratio,[4],1.2
same,inhibition of aggregation,[5],74.1%
same,glutamate uptake change,[6],-15.5%
same,inclusion score,[10],2
same,aggregation suppression score,[7],0.635
same,survival,[8],6 (inactive)
CCCCCCCCNC(C)C(O)c1ccc(SC(C)C)cc1 (stereo unspecified),inhibition,[1],71.7%
same,score,[2],-1.11
same,rescue above control,[3],0
same,cytochrome c release ratio,[4],0.61
same,inhibition of aggregation,[5],63%
same,glutamate uptake change,[6],-7.34%
same,aggregation suppression score,[7],0.0242
same,survival,[8],0.25 (inactive)
C[C@H]1O[C@@H](n2cc(F)c(=O)[nH]c2=O)[C@H](O)[C@@H]1O,period change,[11],-0.1 h (inactive)
CCCCC1C(=O)N(c2ccccc2)N(c2ccc(O)cc2)C1=O (stereo unspecified),inhibition,[1],-30.1%
same,score,[2],0.89
same,rescue above control,[3],-3.48
same,cytochrome c release ratio,[4],0.98
same,inhibition of aggregation,[5],61%
same,glutamate uptake change,[6],5.7%
same,aggregation suppression score,[7],0.77
same,survival,[8],4 (inactive)
CC1=NN(c2ccccc2)C(=O)C1,inhibition,[1],-19.6%
same,score,[2],1.27
same,cytochrome c release ratio,[4],0.94
same,inhibition of aggregation,[5],10.2%
same,glutamate uptake change,[6],-0.14%
same,inclusion score,[10],2
same,aggregation suppression score,[7],0.985
CN1CCC(=C2c3ccccc3Sc3ccccc32)CC1,fluorescence slope change,[9],107% (active)
same,inhibition,[1],-31.4%
same,score,[2],1.33
same,cytochrome c release ratio,[4],1.44
same,inhibition of aggregation,[5],88.8%
same,glutamate uptake change,[6],7.96%
same,aggregation suppression score,[7],1.3
same,survival,[8],12.3 (inactive)
COc1cc2c(Nc3ccc(Br)cc3F)ncnc2cc1OCC1CCN(C)CC1,growth inhibition,[12],16% (inactive)
same,inhibition,[13],10% (inactive)
same,inhibition,[14],5% (inactive)
same,growth inhibition,[15],97% (active)
CCOc1ccc2nc3cc(N)ccc3c(N)c2c1,growth inhibition,[12],70% (active)
same,inhibition,[13],8% (inactive)
same,inhibition,[14],0% (inactive)
same,growth inhibition,[15],98% (active)
CCN1CCC[C@H]1CNC(=O)c1cc(S(N)(=O)=O)ccc1OC,period change,[11],-0.035 h (inactive)
O=C(Nc1cccc(C2=NCCN2)c1)Nc1cccc(C2=NCCN2)c1,growth inhibition,[12],99% (active)
same,inhibition,[13],16% (inactive)
same,inhibition,[14],7% (inactive)
same,growth inhibition,[15],98% (active)
CCCCCCCC/C=C\CCCCCCCC(=O)NCc1ccc(O)c(OC)c1,growth inhibition,[12],93% (active)
same,inhibition,[13],-7% (inactive)
same,inhibition,[14],-7% (inactive)
same,growth inhibition,[15],96% (active)
NC/C=C/C(=O)O,period change,[11],-0.005 h (inactive)
COc1cc2c(cc1OC)-c1cc(=Nc3c(C)cc(C)cc3C)n(C)c(=O)n1CC2,growth inhibition,[12],29% (inactive)
same,inhibition,[13],14% (inactive)
same,inhibition,[14],0% (inactive)
same,growth inhibition,[15],92% (active)
same,period change,[11],0.41 h (inactive)
Cc1cn[nH]c1,period change,[11],0.23 h (inactive)
CCCCNc1ccc(C(=O)OCCN(C)C)cc1,inhibition,[1],3.42%
same,score,[2],1.3
same,cytochrome c release ratio,[4],0.87
same,inhibition of aggregation,[5],21.1%
same,glutamate uptake change,[6],5.32%
same,inclusion score,[10],2
same,aggregation suppression score,[7],1.05
same,period change,[11],0.035 h (inactive)
same,survival,[8],12.4 (inactive)
NC1CCN(c2cccc(Cl)n2)CC1,period change,[11],-0.02 h (inactive)
CCN1CCC[C@H]1CNC(=O)c1c(O)c(Cl)cc(Cl)c1OC,period change,[11],-0.03 h (inactive)
CCCCc1ccc2nc(NC(=O)OC)[nH]c2c1,growth inhibition,[12],1% (inactive)
same,inhibition,[13],26% (inactive)
same,inhibition,[14],-3% (inactive)
same,growth inhibition,[15],98% (active)
same,survival,[8],1 (inactive)
O=C1C(O)=C(O)C(=O)C(O)=C1O,inhibition,[1],0.61%
same,score,[2],0.92
same,rescue above control,[3],-5.82
same,cytochrome c release ratio,[4],1.43
same,inhibition of aggregation,[5],8.97%
same,glutamate uptake change,[6],5.54%
same,aggregation suppression score,[7],1.42
same,survival,[8],4.75 (inactive)
O=C1CCc2cc(OCCCCc3nnnn3C3CCCCC3)ccc2N1,period change,[11],0.02 h (inactive)
CCCCC(CC)CN=C(N)NC(N)=NCCCCCCN=C(N)NC(N)=NCC(CC)CCCC (stereo unspecified),fluorescence slope change,[9],152% (active)
same,score,[2],-1.46
same,rescue above control,[3],0
same,cytochrome c release ratio,[4],26.4
same,inhibition of aggregation,[5],88%
same,glutamate uptake change,[6],-50.4%
same,aggregation suppression score,[7],-0.456
same,survival,[8],0.25 (inactive)
CC(C)NNC(=O)c1ccncc1,fluorescence slope change,[9],97.9% (active)
same,inhibition,[1],12.9%
same,score,[2],1.22
same,cytochrome c release ratio,[4],1.02
same,inhibition of aggregation,[5],71.4%
same,glutamate uptake change,[6],-13.1%
same,inclusion score,[10],2
same,aggregation suppression score,[7],1.22
same,period change,[11],0.33 h (inactive)
same,survival,[8],24.2 (inactive)
CCn1cc(C(=O)O)c(=O)c2cc3c(cc21)OCO3,fluorescence slope change,[9],56.5% (active)
same,inhibition,[1],-14.8%
same,score,[2],1.16
same,cytochrome c release ratio,[4],0.82
same,inhibition of aggregation,[5],74.7%
same,glutamate uptake change,[6],5.71%
same,inclusion score,[10],2
same,aggregation suppression score,[7],1.09
same,period change,[11],0.16 h (inactive)
same,survival,[8],33.2 (inactive)
CCCCOc1cc(C(=O)NCCN(CC)CC)c2ccccc2n1,inhibition,[1],-0.9%
same,score,[2],1.3
same,rescue above control,[3],-3.49
same,cytochrome c release ratio,[4],1.15
same,inhibition of aggregation,[5],50%
same,glutamate uptake change,[6],-13.8%
same,aggregation suppression score,[7],1.32
same,survival,[8],7.17 (inactive)
Oc1ccc(C2CNCCc3c2cc(O)c(O)c3Cl)cc1 (stereo unspecified),period change,[11],0.145 h (inactive)
CCN(CC)CCNC(=O)c1ccc(NC(C)=O)cc1,period change,[11],0.01 h (inactive)

# From PubChem BioAssay
